Inconclusive results are not listed. The source made the active and inactive calls. Calls follow the shape of the dose curve; as a rule, active = well fitted cell-killing curve with a large enough effect; inconclusive = small, poorly fitted or top-dose-only effect, or effect the other way; inactive = no such curve, though single readings can be large or run the other way.
Columns and labels:
[1] = Quantitative High-Throughput drug screen in 47 multiple myeloma cell lines against the NCATS MIPE library collection: OPM1_PLB cell viability assay (AID 1918989); also: series mostly up to about 46 µM; nearly all actives have a fitted effect of over 40% in size
Method in brief: (§1)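 500 cells/well per myeloma line exposed to pinned MIPE 4.0 compounds for 48 h at 37 °C, 5% CO2. Viability read as ATP by CellTiter-Glo luminescence, normalised to DMSO-only (100%) and media-only (0%) wells.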

[2] = Quantitative High-Throughput drug screen in 47 multiple myeloma cell lines against the NCATS MIPE library collection: XG6_PLB cell viability assay (AID 1919865); also: nearly all actives have a fitted effect of over 40% in size; also: potency is read from the fitted curve at half-maximal effect
Method in brief: as §1

[3] = Quantitative High-Throughput drug screen in 47 multiple myeloma cell lines against the NCATS MIPE library collection: PE2_PLB cell viability assay (AID 1919869); also: nearly all actives have a fitted effect of over 35% in size
Method in brief: as §1

[4] = Quantitative High-Throughput drug screen in 47 multiple myeloma cell lines against the NCATS MIPE library collection: SKMM1_PLB cell viability assay (AID 1919863); conditions: SKMM1 myeloma viability, CellTiter-Glo ATP, 48 h; viability: hits give low values; also: series mostly up to about 46 µM; nearly all actives have a fitted effect of over 35% in size
Method in brief: as §1

[5] = Quantitative High-Throughput drug screen in 47 multiple myeloma cell lines against the NCATS MIPE library collection: UTMC2_PLB cell viability assay (AID 1919868); also: nearly all actives have a fitted effect of over 55% in size; also: potency is read from the fitted curve at half-maximal effect
Method in brief: as §1

[6] = Quantitative High-Throughput drug screen in 47 multiple myeloma cell lines against the NCATS MIPE library collection: XG1_PLB cell viability assay (AID 1919866); also: nearly all actives have a fitted effect of over 35% in size; also: potency is read from the fitted curve at half-maximal effect
Method in brief: as §1

[7] = Quantitative High-Throughput drug screen in 47 multiple myeloma cell lines against the NCATS MIPE library collection: VP6_DJ cell viability assay (AID 1919867); also: nearly all actives have a fitted effect of over 40% in size; also: potency is read from the fitted curve at half-maximal effect
Method in brief: as §1

[8] = Quantitative High-Throughput drug screen in 47 multiple myeloma cell lines against the NCATS MIPE library collection: U266_ATCC cell viability assay (AID 1919864); also: nearly all actives have a fitted effect of over 35% in size; also: potency is read from the fitted curve at half-maximal effect
Method in brief: as §1

Cn1nnc2c(C(N)=O)ncn2c1=O
inactive: Potency [1] | Potency [2] | Potency [3]

CC(C)NCC(O)c1ccc(NS(C)(=O)=O)cc1 (stereo not given)
inactive: Potency [1] | viability [4] 159% | Potency [2] | Potency [5] | Potency [3]

O=C(N[C@H](CO)[C@H](O)c1ccc([N+](=O)[O-])cc1)C(Cl)Cl
inactive: Potency [1] | viability [4] 115% | Potency [2]

CCc1cc(C(N)=S)ccn1
inactive: Potency [1] | Potency [2] | Potency [6]

CC1(C)[C@H](C(=O)O)N2C(=O)C[C@H]2S1(=O)=O
inactive: Potency [1] | viability [4] 120% | Potency [2] | Potency [3]

CC(C)C1CCC(C(=O)N[C@H](Cc2ccccc2)C(=O)O)CC1 (stereo not given in full)
inactive: Potency [1] | Potency [2] | Potency [3]

CCN1CCCC1CNC(=O)c1cc(S(N)(=O)=O)ccc1OC (stereo not given)
active: Potency [7] 5.9 µM
inactive: Potency [1] | viability [4] 123% | Potency [2] | Potency [6]

CCCCCCNC(=O)n1cc(F)c(=O)[nH]c1=O
inactive: Potency [1] | Potency [3]

C#CCN[C@@H]1CCc2ccccc21
inactive: Potency [1] | Potency [8] | Potency [3]

N[C@@H](C(=O)N[C@@H]1C(=O)N2C(C(=O)O)=C(Cl)CS[C@H]12)c1ccccc1
inactive: Potency [1] | viability [4] 123% | Potency [2] | Potency [5] | Potency [3]

CC1=C(C(=O)O)N2C(=O)[C@@H](NC(=O)C(N)c3ccccc3)[C@H]2SC1 (stereo not given in full)
inactive: Potency [1] | viability [4] 130% | Potency [2] | Potency [5] | Potency [3]

CN1CCN(c2c(F)cc3c(=O)c(C(=O)O)cn(CCF)c3c2F)CC1
inactive: Potency [1] | Potency [6] | Potency [3]

O=C(O)CSCC(=O)NC1CCSC1=O (stereo not given)
inactive: Potency [1] | viability [4] 130% | Potency [2] | Potency [6] | Potency [3]

CS(=O)(=O)c1ccc([C@@H](O)[C@@H](CO)NC(=O)C(Cl)Cl)cc1
inactive: Potency [8]
active: Potency [2] 18.7 µM | Potency [6] 18.7 µM | Potency [7] 16.6 µM | Potency [5] 13.2 µM

CN(Cc1cc(Br)cc(Br)c1N)C1CCCCC1
inactive: Potency [1] | Potency [2] | Potency [5]

NNC(=O)c1ccncc1
inactive: Potency [1] | Potency [2] | Potency [6] | Potency [7] | Potency [3]

C[C@@H]1CN(c2c(F)c(N)c3c(=O)c(C(=O)O)cn(C4CC4)c3c2F)C[C@H](C)N1
inactive: Potency [1] | viability [4] 160% | Potency [2] | Potency [5] | Potency [3]

O=NN(CCCl)C(=O)NC1CCCCC1
inactive: Potency [1] | Potency [8] | Potency [2] | Potency [6] | Potency [5] | Potency [3]

CC(C(=O)O)c1ccc2c(c1)CC(=O)c1ccccc1S2 (stereo not given)
inactive: Potency [1] | Potency [3]

NC(=O)N1c2ccccc2CC(=O)c2ccccc21
inactive: Potency [1] | viability [4] 118% | Potency [2] | Potency [6] | Potency [3]

CCCCS(=N)(=O)CCC(N)C(=O)O (stereo not given)
active: Potency [6] 13.2 µM | Potency [7] 7.43 µM
inactive: Potency [8] | Potency [3]

Nc1nc(N)c2nc(CNc3ccc(C(=O)NC(CCC(=O)O)C(=O)O)cc3)cnc2n1 (stereo not given)
active: Potency [8] 0.148 µM | Potency [6] 0.0332 µM

NC(=O)c1ccc2[nH]ccc2c1
inactive: Potency [8] | Potency [2] | Potency [7] | Potency [3]

From PubChem BioAssay (NCATS)
